Experimental data from PubChem BioAssay AID1159580 (chemical genetic matrix, 2015).
Values joined by “and” are separate entries in the source; they are usually repeats but may differ in a detail not shown here. Equal values may be shown once. In all, about 5,500 compounds went through this assay and about 2,000 (36%) were called active. Another 18% or so got no clear call; they are omitted. No stated cut-off is given here; in the data, active means normalized growth mostly below about 0.91 (no sharp cut-off); inconclusive means no clear call, values can overlap the other calls; inactive means mostly above about 0.92. This is one part of the list.

Experiment: chemical genetic growth profiling, strain panel (AID 1159580);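 further: tested at 20 µM; growth read once vehicle control cultures reached saturation at 30 °C; 1 = growth at the plate median or of vehicle wells; lower values mean less growth of the strain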
Settings: S. cerevisiae deletion strains, growth OD

Measured: normalized growth

CCOC(=O)[C@H](CCc1ccccc1)N[C@@H](C)C(=O)N1[C@H](C(=O)O)C[C@@H]2CCC[C@@H]21
inactive: locus YAL013W, strain DEP1, hits give low values 1.01 | locus YAL021C, strain ccr4, hits give low values 1.01 | locus YAL026C, strain drs2, hits give low values 0.985 | locus YAL030W, strain snc1, hits give low values 0.995 | locus YBL061C, strain skt5, hits give low values 0.984 | locus YBR009C, strain hhf1, hits give low values 0.995 | locus YBR021W, strain FUR4, hits give low values 1 | locus YBR023C, strain chs3, hits give low values 0.983 | locus YBR171W, strain sec66, hits give low values 0.971 | locus YBR229C, strain ROT2, hits give low values 1.01 | locus YBR231C, strain swc5, hits give low values 0.982 | locus YBR279W, strain paf1, hits give low values 0.979 | locus YCL011C, strain gbp2, hits give low values 0.981 | locus YCL016C, strain dcc1, hits give low values 0.985 | locus YCL029C, strain bik1, hits give low values 1.01 | locus YCL061C, strain MRC1, hits give low values 0.982 | locus YCL069W, strain vba3, hits give low values 0.977 | locus YCR088W, strain abp1, hits give low values 0.978 | locus YDL005C, strain med2, hits give low values 0.981 | locus YDL035C, strain GPR1, hits give low values 1.01 | locus YDL040C, strain nat1, hits give low values 0.981 | locus YDL074C, strain BRE1, hits give low values 1.02 | locus YDL101C, strain DUN1, hits give low values 1.01 | locus YDL134C, strain PPH21, hits give low values 1.01 | locus YDL185W, strain tfp1, hits give low values 0.998 | locus YDL192W, strain arf1, hits give low values 1.02 | locus YDR001C, strain nth1, hits give low values 0.978 | locus YDR069C, strain doa4, hits give low values 1.01 | locus YDR101C, strain arx1, hits give low values 1.01 | locus YDR137W, strain rgp1, hits give low values 0.946 | locus YDR150W, strain NUM1, hits give low values 1.01 | locus YDR159W, strain sac3, hits give low values 0.987 | locus YDR162C, strain NBP2, hits give low values 1.03 | locus YDR195W, strain ref2 0.97 | locus YDR297W, strain sur2, hits give low values 0.981 | locus YDR318W, strain mcm21, hits give low values 1.02 | locus YDR334W, strain swr1, hits give low values 0.978 | locus YDR335W, strain msn5, hits give low values 0.985 | locus YDR388W, hits give low values 1.01 | locus YDR392W, strain spt3, hits give low values 0.974 | locus YDR502C, strain sam2, hits give low values 1.01 | locus YEL003W, strain gim4, hits give low values 0.981 | locus YEL037C, strain rad23, hits give low values 0.982 | locus YEL061C, strain CIN8 (second series), hits give low values 0.98 | locus YEL061C, strain CIN8, hits give low values 1.01 | locus YER015W, strain faa2, hits give low values 0.989 | locus YER016W, strain bim1, hits give low values 0.993 | locus YER110C, hits give low values 1.01 | locus YER111C, strain swi4, hits give low values 0.976 | locus YER155C, strain BEM2 (second series), hits give low values 0.972 | locus YER155C, strain BEM2, hits give low values 1 | locus YER167W, strain BCK2, hits give low values 1.01 | locus YFR010W, strain ubp6, hits give low values 0.989 | locus YGL078C, strain dbp3, hits give low values 1.01 | locus YGL086W, strain mad1, hits give low values 1.02 | locus YGL167C, strain pmr1, hits give low values 0.979 | locus YGL173C, strain kem1, hits give low values 0.969 | locus YGL227W, strain vid30, hits give low values 0.979 | locus YGL240W, strain doc1, hits give low values 1 | locus YGL248W, strain PDE1, hits give low values 1.01 | locus YGL253W, strain hxk2, hits give low values 0.996 | locus YGR078C, strain PAC10, hits give low values 1.01 | locus YGR135W, strain pre9, hits give low values 1.02 | locus YGR229C, strain SMI1, hits give low values 1.01 | locus YGR252W, strain gcn5, hits give low values 1.03 | locus YHR013C, strain ard1, hits give low values 0.956 | locus YHR027C, strain rpn1, hits give low values 0.979 | locus YHR030C, strain SLT2, hits give low values 1 and 1.01 | locus YHR079C, strain IRE1 (second series), hits give low values 1.01 | locus YHR079C, strain IRE1, hits give low values 1 | locus YHR094C, strain hxt1, hits give low values 1.02 | locus YHR129C, strain ARP1, hits give low values 1.01 | locus YHR142W, strain chs7, hits give low values 0.971 | locus YHR200W, strain rpn10, hits give low values 1.02 | locus YIL066C, strain RNR3, hits give low values 1.01 | locus YIL073C, strain SPO22, hits give low values 1.07 | locus YIL125W, strain kgd1, hits give low values 1.03 | locus YIR030C, strain dcg1, hits give low values 1.02 | locus YJL092W, strain hpr5, hits give low values 0.981 | locus YJL095W, strain BCK1 (second series), hits give low values 0.985 | locus YJL095W, strain BCK1, hits give low values 1 and 0.991 | locus YJL115W, strain asf1, hits give low values 0.986 | locus YJL129C, strain trk1, hits give low values 0.987 | locus YJL134W, strain LCB3, hits give low values 1.01 | locus YJL154C, strain vps35, hits give low values 0.978 | locus YJL164C, strain tpk1, hits give low values 0.995 | locus YJL166W, strain qcr8, hits give low values 0.99 | locus YJL168C, strain set2, hits give low values 1.02 | locus YJL187C, strain SWE1 (second series), hits give low values 1.01 | locus YJL187C, strain SWE1, hits give low values 0.985 | locus YJR043C, strain POL32, hits give low values 1.01 | locus YJR066W, strain TOR1, hits give low values 0.955
